# Measurements from PubChem BioAssay (NCI).
# The panel holds about 83,000 compounds, 20% with a hit somewhere; the sample as a whole holds those more often.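 Compound tested at a single concentration for 48 hours in 96-well plates; a percent growth value below 10 was scored as active.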 The source made the active and inactive calls.
# System: K-562 leukemia
# Experiment: NCI-60 one-dose screen, 48 h (100 = growth as untreated, 0 = no growth, -100 = all killed)
# Conditions: 10 µM unless noted
row,SMILES,growth
1,CN(C)c1ccc(/C=C/c2n(Cc3ccc4ccccc4c3)c3ccccc3[n+]2Cc2ccc3ccccc3c2)cc1,2.08% (active)
2,Cc1nn(-c2ccccc2)c2nc(C)n(CC(=O)N/N=C/c3ccccc3O)c(=O)c12,18.4% (inactive)
3,CC1=C(C)C(=O)C(N2CCSCC2)=CC1=O,107% (inactive)
4,NC(=O)c1ccc(-c2ccc3ncnc(N4CCc5cc(F)c(Cl)cc54)c3c2)cn1,34.7% (inactive)
5,Cn1ncc2c(N)nc(Oc3ccccc3-c3ccccc3)nc21,6.56% (active)
6,C=CC[n+]1cccc2c3ccccc3ccc21,27.8% (inactive)
7,COc1ccc2nc(NC(=O)c3ccc(N(C)C)cc3)sc2c1,60.2% (inactive)
8,O=C(N/N=C/c1ccoc1)c1[nH]c2ccc(Br)cc2c1-c1ccccc1,3.56% (active)
9,O=C(Nc1ccc(-c2ccc3c(c2)NC(=O)/C3=C\c2ccc[nH]2)cc1)Nc1ccc(Cl)c(C(F)(F)F)c1,15.2% (inactive)
10,CN1C(=O)/C(=C/c2ccco2)S/C1=N/c1nccs1,101% (inactive)
11,COc1cccc2nc(Nc3cccc(NC(=O)c4ccc(CN5CCN(C)CC5)c(C(F)(F)F)c4)c3)ccc12,2.54% (active)
12,Fc1cccc(CNc2nc(SCCN3CCOCC3)nc3c2cnn3CC(Cl)c2ccc(Br)cc2)c1 (centres undefined),-4.59% (active)
13,CCCCNc1ccc2c3c(cccc13)C(=O)N(c1cccc(-c3nn(-c4ccccc4)cc3-c3nc4ccccc4s3)c1)C2=O,89.5% (inactive)
14,N/C(=N\c1nc2ccccc2s1)NC(=O)Nc1ccccc1[N+](=O)[O-],10.6% (inactive)
15,Cc1ccc(C(=O)Nc2cc(-c3ccncc3)cc(C(F)(F)F)c2)cc1C#Cc1cnc2cccnn12,2.38% (active)
16,CCN1C(=O)N(CC)C2NNC(Sc3c(C(=O)O)c4ccccc4n(CCC(C)C)c3=O)=NC21 (centres undefined),6.37% (active)
17,CC1=C(C(=O)OCc2ccccc2)C(c2ccc(N(C)C)cc2)n2c(nc3ccccc32)N1 (centres undefined),58% (inactive)
18,COc1cc(/C=C/C(=O)c2cnn(-c3cc(=O)[nH]c4ccc(Br)cc34)c2C)cc(OC)c1OC,-0.439% (active)
19,S=C(Nc1ccc(OCc2nc3ccc(Cl)cc3[nH]2)cc1)NC1CCCCC1,5.65% (active)
20,Nc1nn2c(-c3cc4cc(Br)ccc4oc3=O)ccnc2c1N=Nc1ccc(S(N)(=O)=O)cc1,53.9% (inactive)
21,CCN(C(=O)CN1C(=O)/C(=C/c2ccco2)SC1=S)C1CCS(=O)(=O)C1 (centres undefined),89.9% (inactive)
22,Cn1cc(Nc2ncnc(-c3ccc(N4CCCC4)c(C#N)c3)n2)cn1,29.8% (inactive)
23,O=C1Nc2ccccc2/C1=C\c1ccc(OCC(=O)c2ccc(Br)cc2)cc1,27.8% (inactive)
24,COc1cc(CNC(=O)C[C@H](C)CCC=C(C)C)ccc1OCc1cn(-c2ccc(Br)cc2)nn1,66.3% (inactive)
